# Data from ChEMBL document CHEMBL2218924, “A broad activity screen in support of a chemogenomic map for kinase signalling research and drug discovery” (Biochem J, 2013).
# Molecular target: Vascular endothelial growth factor receptor 2 (Homo sapiens) (UniProt P35968)
# Conditions: at 10 µM
# Chain of Vascular endothelial growth factor receptor 2 (Homo sapiens) (P35968 whole entry): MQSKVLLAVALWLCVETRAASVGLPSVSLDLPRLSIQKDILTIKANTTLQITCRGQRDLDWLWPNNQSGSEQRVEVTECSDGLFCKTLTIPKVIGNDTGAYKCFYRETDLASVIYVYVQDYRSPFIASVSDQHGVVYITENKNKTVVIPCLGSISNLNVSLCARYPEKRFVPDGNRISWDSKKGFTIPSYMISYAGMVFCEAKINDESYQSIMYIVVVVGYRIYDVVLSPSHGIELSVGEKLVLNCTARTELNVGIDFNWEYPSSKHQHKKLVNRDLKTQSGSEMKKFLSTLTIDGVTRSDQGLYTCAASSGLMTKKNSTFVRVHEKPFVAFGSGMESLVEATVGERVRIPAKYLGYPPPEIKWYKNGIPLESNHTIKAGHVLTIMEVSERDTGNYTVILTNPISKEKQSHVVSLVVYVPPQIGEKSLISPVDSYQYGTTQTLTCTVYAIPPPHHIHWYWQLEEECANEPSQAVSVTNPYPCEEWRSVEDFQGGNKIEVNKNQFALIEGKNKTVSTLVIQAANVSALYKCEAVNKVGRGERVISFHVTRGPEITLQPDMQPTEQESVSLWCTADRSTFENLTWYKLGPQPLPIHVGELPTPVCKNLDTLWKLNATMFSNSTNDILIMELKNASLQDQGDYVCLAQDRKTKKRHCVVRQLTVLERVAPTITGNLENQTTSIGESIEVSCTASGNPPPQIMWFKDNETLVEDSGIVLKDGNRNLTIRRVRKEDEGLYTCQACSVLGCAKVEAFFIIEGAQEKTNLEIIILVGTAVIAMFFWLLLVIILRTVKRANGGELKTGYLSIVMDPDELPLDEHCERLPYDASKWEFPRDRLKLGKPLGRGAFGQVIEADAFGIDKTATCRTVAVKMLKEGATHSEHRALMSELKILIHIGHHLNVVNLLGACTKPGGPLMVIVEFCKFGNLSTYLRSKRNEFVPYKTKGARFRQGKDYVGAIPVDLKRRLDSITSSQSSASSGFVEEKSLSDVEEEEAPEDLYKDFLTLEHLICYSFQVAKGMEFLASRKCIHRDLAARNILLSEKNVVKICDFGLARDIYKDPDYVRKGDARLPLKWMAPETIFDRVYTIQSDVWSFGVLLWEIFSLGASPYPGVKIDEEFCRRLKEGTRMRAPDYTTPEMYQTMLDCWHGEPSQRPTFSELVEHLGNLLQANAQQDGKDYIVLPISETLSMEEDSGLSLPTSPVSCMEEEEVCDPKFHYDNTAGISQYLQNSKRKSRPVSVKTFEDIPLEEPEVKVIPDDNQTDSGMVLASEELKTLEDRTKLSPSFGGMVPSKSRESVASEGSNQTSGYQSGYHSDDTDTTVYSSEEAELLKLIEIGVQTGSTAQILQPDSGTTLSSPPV
row,SMILES,residual activity
1,NC(=O)c1ccc2[nH]c(-c3ccc(Oc4ccc(Cl)cc4)cc3)nc2c1,43%
2,Cc1nc(-c2ccccc2)c(-c2ccncc2)o1,78%
3,CCOc1cc2ncnc(Nc3cccc(Br)c3)c2cc1OCC,13%
4,CC(C)n1cnc2/c(=N/c3cccc(Cl)c3)nc(NCCO)[nH]c21,53%
5,Nc1nc(Nc2ccc(S(N)(=O)=O)cc2)nn1C(=S)Nc1c(F)cccc1F,0%
6,Cc1ccc(S(=O)(=O)/C=C/C#N)cc1,95%
7,Ic1cccc(CSc2nnc(-c3ccncc3)o2)c1,65%
8,O=C1NC(=O)c2c1c1c3ccccc3[nH]c1c1[nH]c3cc(Br)ccc3c21,58%
9,O=C1NC(=O)/C(=C\c2ccc3nccnc3c2)S1,63%
10,CCN(CC)CCCCN1c2ccccc2Oc2ccc(Cl)cc21,104%
11,COc1cccc(-c2cc(=O)c3ccccc3o2)c1N,102%
12,O=C1c2ccccc2-[n+]2ccc3c([nH]c4ccccc43)c21,78%
13,Oc1ccc(-c2nc(-c3ccc(F)cc3)c(-c3ccncc3)[nH]2)cc1,49%
14,Cc1nc2cc3nc(-c4cccs4)cnc3cc2n1C,5%
15,COc1ccc(C(=O)Nc2sc3c(c2C(N)=O)CCCC3)cc1OC,75%
16,Cn1cc(/C=C2\C(=O)Nc3ccc(S(N)(=O)=O)cc32)c2ccccc21,7%
17,Nc1ccc2ncnc(NCCc3ccc(Oc4ccccc4)cc3)c2c1,53%
18,CO[C@H]1C[C@@H]2CC[C@@H](C)[C@@](O)(O2)C(=O)C(=O)N2CCCC[C@H]2C(=O)O[C@H]([C@H](C)C[C@@H]2CC[C@@H](O)[C@H](OC)C2)CC(=O)[C@H](C)/C=C(\C)[C@@H](O)[C@@H](OC)C(=O)[C@H](C)C[C@H](C)/C=C/C=C/C=C/1C,96%
